High-throughput results deposited in PubChem BioAssay by several laboratories.
An excerpt weighted towards active compounds, which were near 5.9% of everything screened.
Rtt109 HAT inh: inhibitors of Candida albicans Rtt109/Vps75 histone acetyltransferase; purified Rtt109/Vps75, ThioGlo CoA-SH fluorescence, 4 h; inhibition, % at 34.9 µM; hit rate 0.16% among 330,000;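 active means inhibition of at least 50% in every replicate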
LANA-H2A inh: blocks KSHV LANA binding to histone H2A/H2B; cell-free LANA-H2A/H2B peptide, fluorescence polarization; hit rate 0.6% among 320,000; AID 2629; inhibition, % (no concentration beside the values); Q9QR71; in the data active means inhibition mostly above about 10%, no sharp cut-off; inactive means mostly below about 6.7%
PRMT1 FP inh: inhibitors of human PRMT1; inhibition, % at 2.79 µM; Q99873; hit rate 1.3% among 370,000; recombinant PRMT1, activity-based probe fluorescence polarization;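 active means inhibition above about 21% made by adding two undisclosed values, limit read from the data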
Target sequence (Q99873 whole entry, looked up): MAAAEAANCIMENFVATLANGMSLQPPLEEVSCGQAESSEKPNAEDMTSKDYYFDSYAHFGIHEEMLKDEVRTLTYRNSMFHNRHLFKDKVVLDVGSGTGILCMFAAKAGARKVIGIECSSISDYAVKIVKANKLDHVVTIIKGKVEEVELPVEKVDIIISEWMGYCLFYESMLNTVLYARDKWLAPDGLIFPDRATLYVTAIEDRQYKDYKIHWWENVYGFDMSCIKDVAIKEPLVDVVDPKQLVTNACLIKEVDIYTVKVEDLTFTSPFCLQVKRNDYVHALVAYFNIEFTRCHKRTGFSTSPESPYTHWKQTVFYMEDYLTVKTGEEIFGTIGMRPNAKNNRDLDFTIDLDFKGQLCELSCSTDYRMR
rCAG binder: r(CAG) repeat RNA binding. hit rate 1.3% among 370,000. inhibition, % at 3 µM. AID 651821. TO-PRO-1 dye displacement fluorescence;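 active means inhibition above the plate cutoff, the mean of all test compounds on that plate plus 3 SD, cut at about 35% in these data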;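 further: 0% = DMSO alone and 100% = 100 µM mitoxantrone as full dye displacement; higher means more dye released from RNA so lower well fluorescence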
ALR H2O2 inh: human ALR oxidase inhibition via reduced H2O2; P55789; purified ALR, DTT oxidation, H2O2 HRP-luminol luminescence; inhibition, % (concentration not given with the values); hit rate 3.8% among 290,000;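 active means mean replicate inhibition above about 79%, with every replicate also reaching it, limit read from the data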
Target sequence (P55789 whole entry, looked up): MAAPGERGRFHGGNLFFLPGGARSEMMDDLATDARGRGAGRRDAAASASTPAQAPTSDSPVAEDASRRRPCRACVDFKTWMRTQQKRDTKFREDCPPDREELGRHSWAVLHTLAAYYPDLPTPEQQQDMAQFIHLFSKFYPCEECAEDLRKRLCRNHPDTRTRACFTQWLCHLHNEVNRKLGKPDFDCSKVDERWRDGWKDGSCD
ABHD5 PLIN5 PPI: blocks binding of human ABHD5 to perilipin-5; Q00G26+Q8WTS1; AID 602281; inhibition, % at 4 µM; hit rate 0.78% among 360,000; Split G. princeps luciferase complementation, luminescence, 4 h;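 active means inhibition above the mean inhibition across every tested compound plus 3 SD, cut at about 22% in these data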;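 further: 0% = DMSO only wells and the 100% control is not disclosed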
ABHD5-PLIN5 conf: confirmation of human ABHD5-PLIN5 interaction inhibitors. inhibition, % at 4 µM. shares compounds with ABHD5 PLIN5 PPI. hit rate 67% among 2,200. biochemical ABHD5-PLIN5 interaction, luminescence. AID 651612; in the data active means inhibition above about 23%;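 further: 0% = DMSO vehicle wells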
HNF4 counter: HNF4 split-luciferase signal hit, counter-screen. shares compounds with ABHD5 PLIN5 PPI. HNF4 dimerization, luminescence, biochemical. inhibition, % at 4 µM. hit rate 77% among 2,200;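 active means mean inhibition across replicate wells exceeding the computed hit threshold, cut at about 13% in these data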;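 further: light from luciferase halves that rejoin when HNF4 fusion proteins dimerize; 0% = DMSO only wells and the 100% control is not given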
Starred values were filed as active, the others as inactive; . = no result shown.

SMILES | Rtt109 HAT inh | LANA-H2A inh | PRMT1 FP inh | rCAG binder | ALR H2O2 inh | ABHD5 PLIN5 PPI | ABHD5-PLIN5 conf | HNF4 counter
COc1ccc(-c2cc(N)n(S(=O)(=O)c3c(F)c(F)c(F)c(F)c3F)n2)cc1OC | 19 | -1 | 11 | 22 | 30 | 30* | 50* | 6
CCN1C/C(=C/c2cccc([N+](=O)[O-])c2)C(=O)/C(=C/c2cccc([N+](=O)[O-])c2)C1 | -2 | 3 | 4 | 13 | -15 | 40* | 102* | 97*
C[C@H]1[C@@H](OC(=O)Nc2ccccc2F)CC[C@@]23CCCN2C(=O)CCC[C@@H]13 | . | . | -2 | . | . | . | . | .
O=C(/C(=C/c1ccccc1)n1cncn1)c1ccc(Cl)cc1Cl | 2 | -4 | -2 | 2 | 71 | 33* | 90* | 57*
COc1ccc2c(C#CCCO)c(-c3ccc(S(C)(=O)=O)cc3)sc2c1 | -6 | -4 | -4 | 9 | -2 | 30* | 17 | 3
C=CCn1c(SCC(=O)NCCCC(=O)OCC)nc2scc(-c3ccco3)c2c1=O | 5 | -5 | 4 | 2 | 74 | 30* | 7 | 13*
Cc1cccc(-c2nc(CS(=O)CC(=O)N3CCCCC3)c(C)o2)c1 (stereo not drawn) | 0 | -2 | 1 | 1 | 100* | 1 | . | .
Cc1nnc(SC(C)C(=O)Nc2ncc(Cl)cc2Cl)n1Cc1ccccc1 (stereo not drawn) | 1 | 0 | -2 | -4 | -4 | 57* | 3 | 0
O=C(NC1CCCCN(Cc2cccc(C(F)(F)F)c2)C1=O)c1ccc(COc2ccccc2)cc1 (stereo not drawn) | . | . | 0 | 1 | . | . | . | .
O=C(/C=C/c1ccc(Br)cc1)c1ccco1 | 2 | 2 | 5 | 1 | -2 | 79* | 99* | 99*
CC(=O)OCC(=O)NCC1CCN(C(=O)C(=O)c2cc3ccccc3o2)CC1 | . | . | -1 | 0 | . | . | . | .
CCN(CC)CCCNC(=O)C1(N[C@@H](Cc2c[nH]c3ccccc23)C(=O)NCC(OC)OC)CCCCC1 | . | . | 2 | . | . | . | . | .
O=S(=O)(N=C1C=CC(=NS(=O)(=O)c2ccccc2)c2ccccc21)c1ccccc1 | . | . | 17 | 32 | . | 33* | 63* | 42*
Fc1ccc(-c2noc(-c3ccc4c(c3)CCO4)n2)cc1 | 15 | -1 | 4 | -4 | 1 | -1 | . | .
O=[N+]([O-])c1cccc(/C=N/Nc2ccccn2)c1 | 2 | 1 | 1 | 3 | -3 | -2 | . | .
CC(C)C(C)(C#N)NC(=O)CSc1nc2scc(-c3ccco3)c2c(=O)n1-c1ccccc1 (stereo not drawn) | 0 | -2 | 22* | 15 | 4 | 25* | 30* | 93*
CCCn1c(C)c(CC(=O)Nc2ccc(N(C)c3ccccn3)cc2)c2ccccc21 | . | . | 4 | 5 | . | . | . | .
C[C@H](O)[C@@H]1C(=O)N2CCc3c([nH]c4c(-c5ccccc5)cccc34)[C@@H]2C[C@@H]1N(C)C(=S)NCCc1ccccc1 | . | . | -1 | 3 | . | . | . | .
COc1ccc(CNC(=S)Nc2ccc(Br)cc2)cc1 | 0 | 4 | 2 | 4 | 1 | -5 | . | .
CCOc1ccc(NS(=O)(=O)c2cccs2)cc1S(=O)(=O)N1CCCC1 | . | . | -1 | 6 | . | 6 | . | .
Cc1cccc(CS(=O)(=O)c2ncc(Cl)c(C(=O)NCc3ccc4c(c3)OCO4)n2)c1 | 1 | -1 | 22* | 1 | 4 | 49* | 87* | 105*
CS(=O)(=O)c1ccc(C(=O)Nc2ccc(-c3nc4ccccc4[nH]3)cc2)cc1 | -2 | 1 | 2 | 9 | 14 | -1 | . | .
COc1ccccc1-n1c(SCC(=O)N2CCOCC2)nc(O)cc1=O | -10 | 0 | 3 | 7 | -3 | -5 | . | .
COc1ccc(CCNC(=O)c2ccc(Cl)c(S(=O)(=O)N3CCCC3)c2)cc1 | 1 | . | -2 | 2 | . | -6 | . | .
Cc1ccc(NC(=O)c2nc(S(=O)(=O)Cc3ccccc3C)ncc2Cl)cc1C | 5 | -13 | 35* | 13 | -2 | 72* | 98* | 97*
SMILES | Rtt109 HAT inh | LANA-H2A inh | PRMT1 FP inh | rCAG binder | ALR H2O2 inh | ABHD5 PLIN5 PPI | ABHD5-PLIN5 conf | HNF4 counter
O=C(Cn1nc(Cc2cccnc2)c2ccccc2c1=O)Nc1cc(F)ccc1F | -5 | -2 | 1 | 6 | . | -3 | . | .
COc1ccccc1CCn1cnc(-c2cccc(Cl)c2)c1CC(C)C | . | . | 6 | -1 | . | . | . | .
CCCCCc1cc(=O)oc2c(C(CCN3CCCCC3)c3ccc(OC)cc3)c(OC)cc(OC)c12 (stereo not drawn) | 6 | 1 | -1 | 7 | . | 26* | 7 | 6
C=CCOC(=O)N[C@H](c1ccccc1)[C@H](C)/C=C/CC(=O)OC | . | . | -2 | 1 | . | . | . | .
CCCCNC(=O)C1C(c2ccc(C(F)(F)F)cc2)=Nc2ccccc2N1C(=O)C1CCN(C(C)=O)CC1 (stereo not drawn) | . | . | 2 | 1 | . | -3 | . | .
COc1cc(C)c2sc3ccccc3c(=O)c2c1NCCN(C)C | . | . | 9 | 10 | . | 32* | 27* | 8
CCOC(=O)CS(=O)(=O)c1nc(-c2ccccc2)cc(C(F)(F)F)n1 | -2 | -7 | 18 | -4 | 98* | 67* | 76* | 107*
COC(=O)c1cc(-c2ccc3ccccc3c2)c(=O)n2c1CCC2 | . | . | -2 | 2 | . | . | . | .
C#CCOCCOCCOCCNc1nc(N2CCN(C(=O)CCCCCCCCCCNC(=O)[C@@H](CCSC)n3cc(CCO)nn3)CC2)nc(N2CCN(C(=O)CCCCCCCCCCNC(=O)[C@H](CO)n3cc(CCCCCN)nn3)CC2)n1 | 13 | -7 | . | . | -10 | 46* | 12 | 1
O=C(CNC(=O)c1ccc2c(c1)OCCO2)N/N=C/c1ccc(O)cc1O | 9 | -11 | 3 | 2 | 27 | 8 | . | .
COc1cc(-c2cc(C(=O)Nc3ccc(N4CCOCC4)cc3)c3ccccc3n2)cc(OC)c1OC | 2 | 2 | 0 | 8 | -8 | 24* | 8 | 0
Cc1nc([N+](=O)[O-])c(Br)n1CC(=O)c1ccc2ccccc2c1 | 4 | -1 | 2 | 6 | 20 | 25* | 53* | 36*
Nc1nc(SCC(=O)Nc2cccc(Oc3ccccc3)c2)n[nH]1 | -11 | 2 | 1 | 5 | -5 | -1 | . | .
